The values below come from ChEMBL document CHEMBL4513140, “CO-ADD screening of Lancaster University (UK) compounds” (2021).

Assay [1] concerns Staphylococcus aureus. The note with it: Concentration 32 ug.mL-1; ASSAY_TEST Inhibition of Bacterial Growth; detection method Absorption (OD600); MEDIA CAMHB; plate type 384well; NBS; CORNING #3640; time 18 hr.
Assay [2] deals with Escherichia coli. To be noted: Concentration 32 ug.mL-1; ASSAY_TEST Inhibition of Bacterial Growth; detection method Absorption (OD600); MEDIA CAMHB; plate type 384well; NBS; CORNING #3640; time 18 hr.

Molecules are shown by their SMILES. Entries with a potency or affinity are not part of this list.

The Inhibition is the drop in the measured response relative to a control, in per cent.

On to `c1ccc2nc3c4cccnc4c4ncccc4c3nc2c1`, for which the Inhibition in assay [1] is on record as 8.68%; in assay [2], -14.57%.

`CC(=NN)c1cc(/C(C)=N/N)cc(/C(C)=N/N)c1`: the figures for the Inhibition in assay [1] and in assay [2] were 18.93% and 9.06%, respectively.

For the compound `COC(=O)c1ccc(S)cc1`, the Inhibition in assay [1] is listed as 8.34%; in assay [2], -21.23%.

`CC(=O)c1cc(C(C)=O)cc(C(C)=O)c1`: the figures for the Inhibition in assay [1] and in assay [2] were 25.72% and -14.66%, respectively.
